Consider 43 molecules from the supplement of paper PMC6331611.

± gives the standard deviation of the averaged measurements. Whole data set: some 1,600 compounds, median “normalized intracellular growth (luminescence, IQM-normalized) in RAW264.7 macrophages” near 1, cut for the lowest 2% near 0.43. What follows is part of a selection rich in the lowest values, with near analogues and random picks from the rest.

In the experiment the test system is Salmonella enterica serovar Typhimurium SL1344. The experiment in a line: normalized intracellular growth (luminescence, IQM-normalized) in RAW264.7 macrophages (fraction of plate interquartile mean); higher = more bacterial growth (less inhibition). The conditions noted are these: 10 µM.

Take `N=C(NCCCCCCNC(=N)NC(=N)Nc1ccc(Cl)cc1)NC(=N)Nc1ccc(Cl)cc1`: the normalized intracellular growth (time point: T3 (3 h)) was 0.912 ± 0.078 and the normalized intracellular growth (time point: Tfinal (~6 h)) amounted to 1.15 ± 0.014.

For `COc1c2occc2cc2ccc(=O)oc12`, the normalized intracellular growth (time point: T3 (3 h)) is 1.15 ± 0.034 and the normalized intracellular growth (time point: Tfinal (~6 h)) was found to be 1.36 ± 0.076.

Consider `O=C(CCCN1CCC(O)(c2ccc(Br)cc2)CC1)c1ccc(F)cc1`, for which the normalized intracellular growth (time point: T3 (3 h)) turned out to be 0.391 ± 0.23 and the normalized intracellular growth (time point: Tfinal (~6 h)) was 1.28 ± 0.14.

With `CCn1cc(C(=O)O)c(=O)c2cnc(N3CCCC3)nc21`, the normalized intracellular growth was 0.929 ± 0.0075 (time point: T3 (3 h)) and 1.04 ± 0.053 (time point: Tfinal (~6 h)).

Consider `CCn1cc(C(=O)O)c(=O)c2cc(F)c(N3CCN(C)CC3)cc21`, for which the normalized intracellular growth runs as follows: (time point: T3 (3 h)) 1.11 ± 0.11; (time point: Tfinal (~6 h)) 0.012 ± 0.0031.

In the case of `CC1CCc2cc(F)cc3c(=O)c(C(=O)O)cn1c23` (stereo unspecified), the normalized intracellular growth was 0.937 ± 0.026 (time point: T3 (3 h)) and 0.389 ± 0.025 (time point: Tfinal (~6 h)).

Consider `CC(C)NC(=N)NC(=N)Nc1ccc(Cl)cc1`, for which the normalized intracellular growth runs as follows: (time point: T3 (3 h)) 0.664 ± 0.018; (time point: Tfinal (~6 h)) 0.164 ± 0.01.

Regarding `O=C(O)/C=C/C(=O)O`, the normalized intracellular growth reads like this: (time point: T3 (3 h)) 1.14 ± 0.1; (time point: Tfinal (~6 h)) 1.03 ± 0.16.

With `NCC(=O)CCC(=O)O`, the normalized intracellular growth runs as follows: (time point: T3 (3 h)) 1.09 ± 0.029; (time point: Tfinal (~6 h)) 1.02 ± 0.042.

Take `N[C@@H](Cc1ccc(O)cc1)C(=O)O`: the normalized intracellular growth (time point: T3 (3 h)) is 0.934 ± 0.037 and the normalized intracellular growth (time point: Tfinal (~6 h)) stood at 0.846 ± 0.31.

Take `CC(=O)c1ccc2c(c1)N(CCCN1CCN(CCO)CC1)c1ccccc1S2`: the normalized intracellular growth by setting is: (time point: T3 (3 h)) 1.04 ± 0.024; (time point: Tfinal (~6 h)) 0.807 ± 0.11.

Molecule `CC(=O)OCC(=O)[C@@]1(O)CC[C@H]2[C@@H]3CCC4=CC(=O)C=C[C@]4(C)[C@H]3[C@@H](O)C[C@@]21C` returned a normalized intracellular growth (time point: T3 (3 h)) of 0.822 ± 0.19 and a normalized intracellular growth (time point: Tfinal (~6 h)) of 0.823 ± 0.06.

With `Cl.N=C(N)NCCC[C@H](N)C(=O)O`, the normalized intracellular growth by setting is: (time point: T3 (3 h)) 1.05 ± 0.065; (time point: Tfinal (~6 h)) 1.02 ± 0.092.

For the molecule `O=S(=O)(O)NC1CCCCC1`, the normalized intracellular growth is, setting by setting: (time point: T3 (3 h)) 0.688 ± 0.097; (time point: Tfinal (~6 h)) 0.748 ± 0.044.

Take `COc1cc([C@@H]2c3cc4c(cc3[C@@H](O[C@@H]3O[C@@H]5CO[C@@H](c6cccs6)O[C@H]5[C@H](O)[C@H]3O)[C@H]3COC(=O)[C@H]23)OCO4)cc(OC)c1O`: the normalized intracellular growth by setting is: (time point: T3 (3 h)) 1.1 ± 0.049; (time point: Tfinal (~6 h)) 1.016 ± 0.0097.

Take `O=C(O)c1cn(-c2ccc(F)cc2)c2cc(N3CCNCC3)c(F)cc2c1=O`: the normalized intracellular growth runs as follows: (time point: T3 (3 h)) 1.1 ± 0.081; (time point: Tfinal (~6 h)) 0.00781 ± 0.0016.

Consider `CCn1cc(C(=O)O)c(=O)c2cc(F)c(N3CCNCC3)cc21`, for which the normalized intracellular growth is 1.07 ± 0.028 (time point: T3 (3 h)) and 1.19 ± 0.029 (time point: Tfinal (~6 h)).

As to `CCCc1nc(C(C)(C)O)c(C(=O)O)n1Cc1ccc(-c2ccccc2-c2nnn[nH]2)cc1`, the normalized intracellular growth is 1.027 ± 0.0089 (time point: T3 (3 h)) and 1.118 ± 0.0057 (time point: Tfinal (~6 h)).

For `O=C1C2CC3CC1CC(O)(C3)C2`, the normalized intracellular growth reads like this: (time point: T3 (3 h)) 1 ± 0.017; (time point: Tfinal (~6 h)) 1.06 ± 0.065.

Regarding `FCOC(C(F)(F)F)C(F)(F)F`, the normalized intracellular growth runs as follows: (time point: T3 (3 h)) 1.01 ± 0.052; (time point: Tfinal (~6 h)) 0.806 ± 0.18.

Regarding `CC1COc2c(N3CCN(C)CC3)c(F)cc3c(=O)c(C(=O)O)cn1c23` (stereo unspecified), the normalized intracellular growth was determined as 0.856 ± 0.034 (time point: T3 (3 h)) and 0.134 ± 0.0023 (time point: Tfinal (~6 h)).

For `CCCc1nc(C(C)(C)O)c(C(=O)OCc2oc(=O)oc2C)n1Cc1ccc(-c2ccccc2-c2nnn[nH]2)cc1`, the normalized intracellular growth was 1 ± 0.026 (time point: T3 (3 h)) and 0.855 ± 0.39 (time point: Tfinal (~6 h)).

`CO/N=C1\C[C@]2(C[C@@H]3C[C@@H](C/C=C(\C)C[C@@H](C)/C=C/C=C4\CO[C@@H]5[C@H](O)C(C)=C[C@@H](C(=O)O3)[C@]45O)O2)O[C@H](/C(C)=C/C(C)C)[C@H]1C`: the normalized intracellular growth (time point: T3 (3 h)) was 0.979 ± 0.022 and the normalized intracellular growth (time point: Tfinal (~6 h)) came out at 0.831 ± 0.033.

With `CCCCC(=O)N(Cc1ccc(-c2ccccc2-c2nnn[nH]2)cc1)[C@H](C(=O)O)C(C)C`, the normalized intracellular growth reads like this: (time point: T3 (3 h)) 0.881 ± 0.033; (time point: Tfinal (~6 h)) 0.239 ± 0.016.

Regarding `NC(=O)c1ccccc1O`, the normalized intracellular growth (time point: T3 (3 h)) turned out to be 1.04 ± 0.085 and the normalized intracellular growth (time point: Tfinal (~6 h)) stood at 0.978 ± 0.036.

On to `O=C(O)CCC(=O)OC[C@@H](NC(=O)C(Cl)Cl)[C@H](O)c1ccc([N+](=O)[O-])cc1`, for which the normalized intracellular growth by setting is: (time point: T3 (3 h)) 0.927 ± 0.048; (time point: Tfinal (~6 h)) 0.178 ± 0.014.

For `CC(=O)Nc1ccc(S(=O)(=O)Nc2ccc([N+](=O)[O-])cc2)cc1`, the normalized intracellular growth runs as follows: (time point: T3 (3 h)) 0.992 ± 0.038; (time point: Tfinal (~6 h)) 1.03 ± 0.15.

As to `CS(=O)(=O)c1ccc([C@@H](O)[C@@H](CO)NC(=O)C(Cl)Cl)cc1`, the normalized intracellular growth reads like this: (time point: T3 (3 h)) 0.925 ± 0.07; (time point: Tfinal (~6 h)) 0.767 ± 0.047.

As to `CCC/C=C\C=C/C(=O)N[C@@H](CC(N)=O)C(=O)NC(CC(N)=O)C(=O)N[C@@H](C(=O)N[C@H](CCCN)C(=O)N[C@@H](C(=O)N[C@@H](C(=O)N[C@@H](C(=O)N[C@H](C(=O)N[C@@H](Cc1ccccc1)C(=O)N[C@H](CCCN)C(=O)NC(C(=O)N[C@H](C(=O)NC(C(=O)NCC(=O)N[C@@H](CC(C)C)C(=O)N[C@H](C)C(=O)NC(C(=O)O)C1CCC(O)C(Cl)C1)C1CCC(O)CC1)[C@H](C)O)C1CCC(O)CC1)[C@H](C)O)C1CCC(O)CC1)C1CCC(O)CC1)[C@H](C)O)C1CCC(O)CC1` (stereo partly specified) [RAMOPLANIN [A2 shown; 2mM]], the normalized intracellular growth by setting is: (time point: T3 (3 h)) 0.984 ± 0.051; (time point: Tfinal (~6 h)) 1.17 ± 0.15.

The molecule `CCN(CC)CCOc1ccc2c(c1)C(=O)c1cc(OCCN(CC)CC)ccc1-2` gave a normalized intracellular growth (time point: T3 (3 h)) of 1 ± 0.035 and a normalized intracellular growth (time point: Tfinal (~6 h)) of 1 ± 0.021.

Molecule `O=C(c1cccnc1)N1CCOCC1` gave a normalized intracellular growth (time point: T3 (3 h)) of 1.01 ± 0.09 and a normalized intracellular growth (time point: Tfinal (~6 h)) of 0.728 ± 0.18.

For the molecule `O=c1cc[nH]c(=O)[nH]1`, the normalized intracellular growth by setting is: (time point: T3 (3 h)) 0.935 ± 0.09; (time point: Tfinal (~6 h)) 0.9 ± 0.052.

Consider `CC(C)CCCC(C)NC(C)C` (stereo unspecified), for which the normalized intracellular growth runs as follows: (time point: T3 (3 h)) 1 ± 0.017; (time point: Tfinal (~6 h)) 0.999 ± 0.11.

Regarding `NC(=O)C1(N2CCCCC2)CCN(CCCC(=O)c2ccc(F)cc2)CC1`, the normalized intracellular growth is, setting by setting: (time point: T3 (3 h)) 0.984 ± 0.085; (time point: Tfinal (~6 h)) 0.965 ± 0.16.

For `CC(=O)NCCCCCC(=O)O`, the normalized intracellular growth reads like this: (time point: T3 (3 h)) 0.997 ± 0.019; (time point: Tfinal (~6 h)) 1.02 ± 0.17.

For `CCN[C@@H]1C[C@H](N)[C@@H](O[C@H]2OC(CN)=CC[C@H]2N)[C@H](O)[C@H]1O[C@H]1OC[C@](C)(O)[C@H](NC)[C@H]1O`, the normalized intracellular growth by setting is: (time point: T3 (3 h)) 0.986 ± 0.033; (time point: Tfinal (~6 h)) 0.632 ± 0.25.

For `COc1ccc(C[C@H](N)C(=O)N[C@H]2[C@@H](O)[C@H](n3cnc4c(N(C)C)ncnc43)O[C@@H]2CO)cc1`, the normalized intracellular growth amounted to 0.993 ± 0.058 (time point: T3 (3 h)) and 1.05 ± 0.16 (time point: Tfinal (~6 h)).

As for `CN(C)c1ccc(C(=C2C=CC(=[N+](C)C)C=C2)c2ccc(N(C)C)cc2)cc1`, the normalized intracellular growth by setting is: (time point: T3 (3 h)) 0.8927 ± 0.0022; (time point: Tfinal (~6 h)) 0.931 ± 0.03.

On to `O=S(=O)(O)CCCS(=O)(=O)O`, for which the normalized intracellular growth runs as follows: (time point: T3 (3 h)) 1.01 ± 0.095; (time point: Tfinal (~6 h)) 0.9 ± 0.34.

`CC(=O)N(c1onc(C)c1C)S(=O)(=O)c1ccc(N)cc1` had a normalized intracellular growth (time point: T3 (3 h)) of 0.951 ± 0.011 and a normalized intracellular growth (time point: Tfinal (~6 h)) of 1.02 ± 0.17.

`Cc1nc(C)c(Cl)c(O)c1Cl`: the normalized intracellular growth is, setting by setting: (time point: T3 (3 h)) 0.942 ± 0.035; (time point: Tfinal (~6 h)) 1.16 ± 0.1.

As to `O=c1[nH]cc(F)c(=O)[nH]1`, the normalized intracellular growth is 0.731 ± 0.089 (time point: T3 (3 h)) and 0.153 ± 0.006 (time point: Tfinal (~6 h)).

Take `COC(=O)N/N=C/c1c[n+]([O-])c2ccccc2[n+]1[O-]`: the normalized intracellular growth was determined as 0.957 ± 0.032 (time point: T3 (3 h)) and 0.309 ± 0.16 (time point: Tfinal (~6 h)).
